From PubChem BioAssay AID1159580 (chemical genetic matrix, 2015)
“And” between values parts separate entries of the source, which are not always exact repeats. Identical values can stand only once. The whole screen tested about 5,500 compounds, of which about 2,000 (36%) were called active. Another 18% or so got no clear call; they are omitted. Cut-off read from the data, not from the text of the source: active = normalized growth mostly below about 0.91 (no sharp cut-off); inconclusive = no clear call, values can overlap the other calls; inactive = mostly above about 0.92. The list shows a part of the results.

Assay: chemical genetic growth profiling, strain panel (AID 1159580);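 note: tested at 20 µM; growth read once vehicle control cultures reached saturation at 30 °C; 1 = growth at the plate median or of vehicle wells; lower values mean less growth of the strain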
Conditions: S. cerevisiae deletion strains, growth OD

Measured: normalized growth

CCOC(=O)c1ccc(N)cc1
inactive: locus YAL021C, strain ccr4, stronger effect = lower value 1.03 | locus YAL026C, strain drs2, stronger effect = lower value 1 | locus YAL030W, strain snc1, stronger effect = lower value 1.01 | locus YBL061C, strain skt5, stronger effect = lower value 0.999 | locus YBR009C, strain hhf1, stronger effect = lower value 0.98 | locus YBR021W, strain FUR4, stronger effect = lower value 0.998 | locus YBR023C, strain chs3, stronger effect = lower value 1.03 | locus YBR171W, strain sec66, stronger effect = lower value 1.03 | locus YBR229C, strain ROT2, stronger effect = lower value 0.999 | locus YBR231C, strain swc5, stronger effect = lower value 1 | locus YBR279W, strain paf1, stronger effect = lower value 1 | locus YCL011C, strain gbp2, stronger effect = lower value 0.987 | locus YCL016C, strain dcc1, stronger effect = lower value 1.01 | locus YCL029C, strain bik1, stronger effect = lower value 0.993 | locus YCL061C, strain MRC1, stronger effect = lower value 1.01 | locus YCL069W, strain vba3, stronger effect = lower value 0.993 | locus YCR088W, strain abp1, stronger effect = lower value 1.01 | locus YDL005C, strain med2, stronger effect = lower value 1.01 | locus YDL035C, strain GPR1, stronger effect = lower value 1.01 | locus YDL040C, strain nat1, stronger effect = lower value 1.01 | locus YDL074C, strain BRE1, stronger effect = lower value 0.994 | locus YDL101C, strain DUN1, stronger effect = lower value 0.993 | locus YDL185W, strain tfp1, stronger effect = lower value 0.994 | locus YDL192W, strain arf1, stronger effect = lower value 1.01 | locus YDR001C, strain nth1, stronger effect = lower value 0.999 | locus YDR069C, strain doa4, stronger effect = lower value 1.04 | locus YDR101C, strain arx1, stronger effect = lower value 1.01 | locus YDR137W, strain rgp1, stronger effect = lower value 1.01 | locus YDR150W, strain NUM1, stronger effect = lower value 0.993 | locus YDR159W, strain sac3, stronger effect = lower value 1 | locus YDR162C, strain NBP2, stronger effect = lower value 0.999 | locus YDR195W, strain ref2 1.09 | locus YDR297W, strain sur2, stronger effect = lower value 1.01 | locus YDR318W, strain mcm21, stronger effect = lower value 0.994 | locus YDR334W, strain swr1, stronger effect = lower value 1.02 | locus YDR335W, strain msn5, stronger effect = lower value 1.02 | locus YDR388W, stronger effect = lower value 0.989 | locus YDR392W, strain spt3, stronger effect = lower value 0.941 | locus YDR502C, strain sam2, stronger effect = lower value 0.987 | locus YEL003W, strain gim4, stronger effect = lower value 1.02 | locus YEL037C, strain rad23, stronger effect = lower value 1.01 | locus YEL061C, strain CIN8 (second series), stronger effect = lower value 1.04 | locus YEL061C, strain CIN8, stronger effect = lower value 1.01 | locus YER015W, strain faa2, stronger effect = lower value 1.01 | locus YER016W, strain bim1, stronger effect = lower value 0.972 | locus YER110C, stronger effect = lower value 0.995 | locus YER111C, strain swi4, stronger effect = lower value 1 | locus YER155C, strain BEM2 (second series), stronger effect = lower value 0.952 | locus YER155C, strain BEM2, stronger effect = lower value 1.01 | locus YER167W, strain BCK2, stronger effect = lower value 1 | locus YFR010W, strain ubp6, stronger effect = lower value 1.02 | locus YGL078C, strain dbp3, stronger effect = lower value 0.996 | locus YGL086W, strain mad1, stronger effect = lower value 0.993 | locus YGL167C, strain pmr1, stronger effect = lower value 1.03 | locus YGL173C, strain kem1, stronger effect = lower value 0.998 | locus YGL227W, strain vid30, stronger effect = lower value 1.02 | locus YGL240W, strain doc1, stronger effect = lower value 0.996 | locus YGL248W, strain PDE1, stronger effect = lower value 0.997 | locus YGL253W, strain hxk2, stronger effect = lower value 1.01 | locus YGR135W, strain pre9, stronger effect = lower value 0.99 | locus YGR252W, strain gcn5, stronger effect = lower value 0.959 | locus YHR013C, strain ard1, stronger effect = lower value 1.04 | locus YHR027C, strain rpn1, stronger effect = lower value 1.01 | locus YHR030C, strain SLT2, stronger effect = lower value 1.01 and 1.02 | locus YHR079C, strain IRE1 (second series), stronger effect = lower value 0.994 | locus YHR079C, strain IRE1, stronger effect = lower value 0.993 | locus YHR094C, strain hxt1, stronger effect = lower value 0.984 | locus YHR129C, strain ARP1, stronger effect = lower value 1 | locus YHR142W, strain chs7, stronger effect = lower value 0.963 | locus YHR200W, strain rpn10, stronger effect = lower value 0.989 | locus YIL066C, strain RNR3, stronger effect = lower value 1.02 | locus YIL073C, strain SPO22, stronger effect = lower value 0.943 | locus YIL125W, strain kgd1, stronger effect = lower value 0.991 | locus YIR030C, strain dcg1, stronger effect = lower value 0.997 | locus YJL092W, strain hpr5, stronger effect = lower value 1.02 | locus YJL095W, strain BCK1 (second series), stronger effect = lower value 1.01 | locus YJL095W, strain BCK1, stronger effect = lower value 0.995 and 0.999 | locus YJL115W, strain asf1, stronger effect = lower value 1.02 | locus YJL129C, strain trk1, stronger effect = lower value 1.04 | locus YJL134W, strain LCB3, stronger effect = lower value 1 | locus YJL154C, strain vps35, stronger effect = lower value 1.01 | locus YJL164C, strain tpk1, stronger effect = lower value 0.982 | locus YJL166W, strain qcr8, stronger effect = lower value 1.01 | locus YJL168C, strain set2, stronger effect = lower value 0.992 | locus YJL187C, strain SWE1 (second series), stronger effect = lower value 0.985 | locus YJR043C, strain POL32, stronger effect = lower value 1.02 | locus YJR066W, strain TOR1, stronger effect = lower value 0.966 | locus YKL009W, strain mrt4, stronger effect = lower value 0.976 | locus YKL068W, stronger effect = lower value 0.993 | locus YKL085W, strain MDH1 (second series), stronger effect = lower value 0.996 | locus YKL085W, strain MDH1, stronger effect = lower value 0.996 | locus YKL160W, strain elf1, stronger effect = lower value 1.02 | locus YKL190W, strain CNB1, stronger effect = lower value 0.988 | locus YKR001C, strain vps1, stronger effect = lower value 0.987 | locus YKR091W, strain srl3, stronger effect = lower value 1.01 | locus YLL001W, strain dnm1, stronger effect = lower value 1.01 | locus YLL026W, stronger effect = lower value 1.02 | locus YLL041C, strain sdh2, stronger effect = lower value 1.02 | locus YLR027C, strain aat2, stronger effect = lower value 1 | locus YLR039C, strain RIC1, stronger effect = lower value 1.01 | locus YLR058C, strain SHM2, stronger effect = lower value 0.999 | locus YLR102C, strain apc9, stronger effect = lower value 0.989 | locus YLR113W, strain HOG1, stronger effect = lower value 0.979 | locus YLR221C, strain rsa3, stronger effect = lower value 1.01 | locus YLR258W, strain gsy2, stronger effect = lower value 0.998 | locus YLR262C, strain YPT6 (second series), stronger effect = lower value 1.03 | locus YLR262C, strain YPT6, stronger effect = lower value 0.988 | locus YLR268W, strain sec22, stronger effect = lower value 0.991 | locus YLR320W, strain mms22, stronger effect = lower value 0.978 | locus YLR330W, strain CHS5, stronger effect = lower value 1.01 | locus YLR342W, strain FKS1 (second series), stronger effect = lower value 1.03 | locus YLR342W, strain FKS1, stronger effect = lower value 1 | locus YLR357W, strain rsc2, stronger effect = lower value 1.05 | locus YLR370C, strain arc18, stronger effect = lower value 1.01 | locus YLR371W, strain rom2, stronger effect = lower value 0.994 | locus YLR384C, strain iki3, stronger effect = lower value 1.02 | locus YLR418C, strain cdc73, stronger effect = lower value 0.988 | locus YML016C, strain PPZ1, stronger effect = lower value 1 | locus YML032C, strain rad52, stronger effect = lower value 0.995 | locus YML120C, strain ndi1, stronger effect = lower value 1.02 | locus YML124C, strain tub3, stronger effect = lower value 0.992 | locus YMR058W, strain fet3, stronger effect = lower value 1.03 | locus YMR078C, strain ctf18, stronger effect = lower value 0.998 | locus YMR125W, strain sto1, stronger effect = lower value 1.01 | locus YMR129W, stronger effect = lower value 1.01 | locus YMR205C, strain PFK2, stronger effect = lower value 1.01 | locus YMR223W, strain ubp8, stronger effect = lower value 0.997 | locus YMR231W, strain pep5, stronger effect = lower value 1.01 | locus YMR263W, strain SAP30, stronger effect = lower value 1 | locus YMR307W, strain GAS1, stronger effect = lower value 1.09 | locus YNL067W, strain RPL9B, stronger effect = lower value 0.975 | locus YNL071W, strain lat1, stronger effect = lower value 0.983 | locus YNL183C, strain NPR1, stronger effect = lower value 0.949 | locus YNL209W, strain ssb2, stronger effect = lower value 0.993 | locus YNL233W, strain BNI4, stronger effect = lower value 1.01 | locus YNL248C, strain rpa49, stronger effect = lower value 1 | locus YNL250W, strain rad50, stronger effect = lower value 0.983 | locus YNL271C, strain bni1, stronger effect = lower value 0.993 | locus YNL298W, strain CLA4, stronger effect = lower value 1.01 | locus YNL307C, strain MCK1, stronger effect = lower value 0.986 | locus YNL322C, strain KRE1 (second series), stronger effect = lower value 1.01 | locus YNR049C, strain mso1, stronger effect = lower value 1.02 | locus YNR052C, strain pop2, stronger effect = lower value 0.987 | locus YOL006C, strain TOP1, stronger effect = lower value 1.03 | locus YOL012C, strain htz1 0.986 | locus YOL147C, strain pex11, stronger effect = lower value 0.993 | locus YOR001W, strain rrp6, stronger effect = lower value 1.02 | locus YOR061W, strain CKA2, stronger effect = lower value 0.996 | locus YOR069W, strain VPS5, stronger effect = lower value 0.998 | locus YOR070C, strain gyp1, stronger effect = lower value 0.989 | locus YOR080W, strain dia2, stronger effect = lower value 1.03 | locus YOR083W, strain WHI5, stronger effect = lower value 1.01 | locus YOR106W, strain vam3, stronger effect = lower value 1.02 | locus YOR136W, strain idh2, stronger effect = lower value 0.98 | locus YOR144C, strain elg1, stronger effect = lower value 0.997 | locus YOR184W, strain ser1, stronger effect = lower value 0.991 | locus YOR231W, strain MKK1, stronger effect = lower value 0.989 | locus YOR265W, strain rbl2, stronger effect = lower value 1.01 | locus YOR270C, strain vph1, stronger effect = lower value 0.973 | locus YOR290C, strain snf2, stronger effect = lower value 0.988 | locus YOR316C, strain cot1, stronger effect = lower value 0.989 | locus YPL051W, strain arl3, stronger effect = lower value 1.02 | locus YPL055C, strain LGE1, stronger effect = lower value 1 | locus YPL078C, strain atp4, stronger effect = lower value 1.03 | locus YPL106C, strain sse1, stronger effect = lower value 0.946 | locus YPL240C, strain hsp82, stronger effect = lower value 1.02 | locus YPL241C, strain CIN2, stronger effect = lower value 1 | locus YPL256C, strain CLN2, stronger effect = lower value 0.983 | locus YPR119W, strain clb2, stronger effect = lower value 0.99 | locus YPR141C, strain kar3, stronger effect = lower value 0.999 | locus YPR163C, strain tif3, stronger effect = lower value 1 | locus YPR167C, strain met16, stronger effect = lower value 0.996 | strain wtn01, stronger effect = lower value 0.997
